Inconclusive results are not listed. Active and inactive are the calls of the source. Unless noted, the call rests on the fitted dose curve; in most records, active means well fitted curve in the direction sought with a large enough effect in the repeat runs; inconclusive means weak or mixed curves; inactive means no such curve, though single readings can be large; an effect the other way counts as inactive or inconclusive.
Key:
[1] = A CellTox Green Cytotoxicity Assay to monitor cytotoxicity in HEK293 cells - 32 hour (AID 1224881); further: nearly all actives have a fitted effect of over 40% in size
Outline: (§1)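 HEK293 cells, 600/well, were preincubated 5 hours and then exposed to compounds at 37 C for up to 40 hours. A cell-impermeant cyanine dye staining dead-cell DNA was read by fluorescence at 0, 8, 16, 24, 32 and 40 h time points.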

[2] = A CellTox Green Cytotoxicity Assay to monitor cytotoxicity in HepG2 cells - 0 hour (AID 1224882); further: nearly all actives have a fitted effect of over 35% in size
Outline: (§2)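 HepG2 cells, 600/well, preincubated 5 h with CellTox Green dye, then exposed to Tox21 compounds in DMSO at 37 C for up to 40 h. Dead-cell DNA fluorescence read at the indicated time point.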

[3] = A CellTox Green Cytotoxicity Assay to monitor cytotoxicity in HEK293 cells - 8 hour (AID 1224884); further: nearly all actives have a fitted effect of over 35% in size
Outline: as §1

[4] = qHTS RealTime-Glo MT Cell Viability Assay in HepG2 cells - 16 hour (AID 1224885); further: nearly all actives have a fitted effect of over 50% in size
Outline: (§3)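 Real-time, nonlytic viability: 600 HepG2 cells/well mixed with NanoLuc enzyme plus prosubstrate; 5 h settle, compound (DMSO) added by pintool; luminescence monitored over 40 h at 37 C.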

[5] = qHTS RealTime-Glo MT Cell Viability Assay in HEK293 cells - 24 hour (AID 1224886); further: top concentration of the series differs between compounds; nearly all actives have a fitted effect of over 50% in size
Outline: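 Cells + reagent dispensed (600 cells/well, HEK293) → 5 h at 37 C/5% CO2 → 23 nL compound in DMSO pinned → 40 h at 37 C → luminescence read at 0, 8, 16, 24, 32, 40 h.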

[6] = qHTS RealTime-Glo MT Cell Viability Assay in HEK293 cells - 8 hour (AID 1224887); further: top concentration of the series differs between compounds; nearly all actives have a fitted effect of over 50% in size
Outline: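 600 cells/well were plated with the nonlytic NanoLuc/prosubstrate reagent, pre-incubated 5 h, then given 23 nL of compound in DMSO. Incubation at 37 C for 40 h, with luminescence from viable-cell-reduced substrate read repeatedly from 0 h.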

[7] = A CellTox Green Cytotoxicity Assay to monitor cytotoxicity in HEK293 cells - 16 hour (AID 1224888); further: nearly all actives have a fitted effect of over 35% in size
Outline: as §1

[8] = qHTS RealTime-Glo MT Cell Viability Assay in HepG2 cells - 0 hour (AID 1224889); further: nearly all actives have a fitted effect of over 50% in size
Outline: as §3

[9] = A CellTox Green Cytotoxicity Assay to monitor cytotoxicity in HepG2 cells - 8 hour (AID 1224890); further: nearly all actives have a fitted effect of over 45% in size
Outline: as §2

[10] = qHTS assay to identify small molecule antagonists of the estrogen receptor alpha (ER-alpha) signaling pathway using the BG1 cell line in the presence of 0.1 nM 17-beta-estradiol - cell viability counter screen (AID 1259241); further: nearly all actives have a fitted effect of over 40% in size
Outline: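 Following 5 days in phenol red-free medium with charcoal-stripped serum, VM7Luc4E2 cells received test compounds alongside 0.1 nM 17beta-estradiol (final) at 37C for 22 hr. Live cells were then quantified via protease-substrate fluorescence.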

[11] = qHTS assay to identify small molecule antagonists of the androgen receptor (AR) signaling pathway using the MDA cell line in the presence of 0.5 nM R1881 - cell viability counter screen (AID 1259242); further: nearly all actives have a fitted effect of over 45% in size
Outline: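 MDA-kb2 cells (MMTV-luciferase, AR/GR responsive) were treated with compounds plus 0.5 nM R1881 (final) for 16 hr at 37C, 0% CO2. Viability was then read in the same wells as live-cell protease fluorescence (CellTiter-Fluor, 30 min).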

[12] = target: Estrogen receptor (Homo sapiens) (UniProt P03372); experiment: qHTS assay to identify small molecule antagonists of the estrogen receptor alpha (ER-alpha) signaling pathway using the BG1 cell line in the presence of 0.1 nM 17-beta-estradiol (AID 1259244); further: nearly all actives have a fitted effect of over 50% in size
Outline: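 VM7Luc4E2 cells (endogenous full-length ER-alpha, 4×ERE-luciferase), kept 5 days in phenol red-free, charcoal-stripped FBS medium; 4,000 cells/well. Compounds added with 0.1 nM (final) 17beta-estradiol, 22 hr at 37C; luminescence read with ONE-Glo after 30 min.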

[13] = qHTS assay to identify small molecule phospholipidosis (PLD) inducers (AID 1259344; active means well fitted curve in the direction sought with a large enough effect; an effect the other way counts as inactive or inconclusive)
Outline: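 Fluorescent phospholipid staining (LipidTOX Red) measured by automated microscopy in fixed HepG2 cells after 24 h treatment; nuclei counterstained with Hoechst 33342; amiodarone as reference inducer.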

[14] = qHTS assay to identify small molecule HDAC inhibitors (AID 1259364); further: top concentration of the series differs between compounds; nearly all actives have a fitted effect of over 45% in size
Outline: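 Wild-type HCT-116 cells, plated overnight at 37 C, exposed to compounds 2 hr at 37 C; luminogenic HDAC-Glo substrate then added 30 min at room temperature. Luminescence reports relative endogenous class I/II HDAC activity.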

[15] = qHTS assay to identify small molecule HDAC inhibitors - cell viability counter screen (AID 1259365)
Outline: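 HCT-116 wild-type, overnight attachment; 2hr drug exposure, 37C; CellTiter-Glo luminescent ATP readout after 30min RT.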

[16] = qHTS assay to identify small molecule agonists of the sonic hedgehog signaling (Shh) pathway - cell viability counter screen (AID 1259366); further: nearly all actives have a fitted effect of over 50% in size
Outline: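 Compounds in DMSO were pin-transferred onto 3T3 Gli1-Luc cells that had settled 4hr; plates then stood 24hr at 37C and 5% CO2. One hour before the end, CellTiter-Fluor was added and fluorescence recorded.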

[17] = qHTS assay to identify small molecule antagonists of the sonic hedgehog signaling (Shh) pathway - cell viability counter screen (AID 1259367); further: nearly all actives have a fitted effect of over 55% in size
Outline: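 Using CellTiter-Fluor, viability of Gli1-Luc reporter 3T3 cells is read by fluorescence in the wells used for the Shh luciferase assay. Treatment lasts 23 hr with conditioned medium, then reagent 1 hr at 37C.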

[18] = A CellTox Green Cytotoxicity Assay to monitor cytotoxicity in HepG2 cells - 32 hour (AID 1224883); further: nearly all actives have a fitted effect of over 50% in size
Outline: as §2

[19] = target: Androgen receptor (Homo sapiens) (UniProt P10275); experiment: qHTS assay to identify small molecule antagonists of the androgen receptor (AR) signaling pathway using the MDA cell line in the presence of 0.5 nM R1881 (AID 1259243); further: nearly all actives have a fitted effect of over 50% in size
Outline: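 MDA-kb2 cells (MMTV-luciferase, responsive to AR and GR) at 3,000/well, rested 5 h at 37C, 0% CO2, then given compounds plus 0.5 nM R1881 (final) for 16 hr. Luciferase read with ONE-Glo after 30 min at room temperature.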
On the % scale 0 is the no-effect control and ±100 the full control effect.

Sequence of Estrogen receptor (Homo sapiens) (P03372 whole entry, looked up): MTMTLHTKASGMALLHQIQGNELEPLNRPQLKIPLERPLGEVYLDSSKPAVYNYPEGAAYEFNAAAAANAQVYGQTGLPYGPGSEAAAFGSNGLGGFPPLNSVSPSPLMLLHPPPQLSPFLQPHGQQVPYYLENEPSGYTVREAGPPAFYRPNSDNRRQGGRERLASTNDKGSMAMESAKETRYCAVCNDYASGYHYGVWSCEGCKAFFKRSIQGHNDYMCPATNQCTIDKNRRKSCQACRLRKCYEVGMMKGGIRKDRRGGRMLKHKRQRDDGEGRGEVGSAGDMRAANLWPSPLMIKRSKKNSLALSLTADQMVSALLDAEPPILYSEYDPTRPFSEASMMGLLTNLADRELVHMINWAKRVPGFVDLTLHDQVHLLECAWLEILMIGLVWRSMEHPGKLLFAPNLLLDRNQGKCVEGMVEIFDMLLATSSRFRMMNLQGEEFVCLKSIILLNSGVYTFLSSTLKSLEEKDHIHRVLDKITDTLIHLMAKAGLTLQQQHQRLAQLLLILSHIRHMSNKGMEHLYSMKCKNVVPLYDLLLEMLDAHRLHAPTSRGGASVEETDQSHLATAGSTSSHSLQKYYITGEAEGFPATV
Sequence of Androgen receptor (Homo sapiens) (P10275 whole entry, looked up): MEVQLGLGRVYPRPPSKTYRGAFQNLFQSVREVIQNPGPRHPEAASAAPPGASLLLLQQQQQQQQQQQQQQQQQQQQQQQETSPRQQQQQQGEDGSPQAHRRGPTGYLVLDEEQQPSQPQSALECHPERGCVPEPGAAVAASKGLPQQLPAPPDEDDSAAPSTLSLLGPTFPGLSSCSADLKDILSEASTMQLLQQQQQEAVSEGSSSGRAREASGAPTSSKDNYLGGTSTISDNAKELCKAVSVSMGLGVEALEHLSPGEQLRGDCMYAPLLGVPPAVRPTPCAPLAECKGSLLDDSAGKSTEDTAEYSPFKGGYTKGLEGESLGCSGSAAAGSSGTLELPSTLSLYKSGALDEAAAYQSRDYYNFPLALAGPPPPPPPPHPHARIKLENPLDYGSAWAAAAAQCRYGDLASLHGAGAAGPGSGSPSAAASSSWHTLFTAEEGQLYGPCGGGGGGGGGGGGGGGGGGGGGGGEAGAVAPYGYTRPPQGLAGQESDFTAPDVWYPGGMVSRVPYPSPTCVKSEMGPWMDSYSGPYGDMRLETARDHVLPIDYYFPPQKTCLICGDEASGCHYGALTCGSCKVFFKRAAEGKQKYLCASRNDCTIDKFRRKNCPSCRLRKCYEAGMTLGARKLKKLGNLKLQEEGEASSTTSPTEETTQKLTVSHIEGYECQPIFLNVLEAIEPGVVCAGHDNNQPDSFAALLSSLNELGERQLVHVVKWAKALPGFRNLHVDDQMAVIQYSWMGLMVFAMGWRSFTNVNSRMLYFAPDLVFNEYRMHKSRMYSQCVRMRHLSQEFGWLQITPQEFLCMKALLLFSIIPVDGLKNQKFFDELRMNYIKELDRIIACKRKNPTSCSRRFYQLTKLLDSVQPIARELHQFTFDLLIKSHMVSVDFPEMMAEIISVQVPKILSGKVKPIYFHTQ

CN1CCN(CC(=O)N2c3ccccc3C(=O)Nc3cccnc32)CC1
inactive: cytotoxicity increase [1] -2.73% [at 6.97 µM] | cytotoxicity [2] -13.6% [at 6.97 µM] | cytotoxicity increase [3] -1.13% [at 6.97 µM] | activity change, negative = cytotoxic [4] 0.498% [at 6.97 µM] | activity change, negative = cytotoxicity [5] 6.44% [at 6.97 µM] | activity change, negative = cytotoxicity [6] 17.8% [at 6.97 µM] | activity change [7] -1.08% [at 6.97 µM] | activity change, negative = cytotoxicity [8] 2.23% [at 6.97 µM] | cytotoxicity increase [9] -13.9% [at 6.97 µM] | activity change, negative = cytotoxicity [10] 5.03% [at 8.39 µM] | viability change, negative = cytotoxic [11] 1.29% [at 8.39 µM] | activity change, negative = inhibition [12] 8.49% [at 8.39 µM] | outcome [13] | activity change, negative = inhibition [14] 0.529% [at 8.39 µM] | activity change, negative = cytotoxicity [15] 3.63% [at 8.39 µM] | viability change, negative = cytotoxic [16] 1.72% [at 8.39 µM] | viability change, negative = cytotoxic [17] 0.196% [at 8.39 µM]

CC(C)CC(=O)O
inactive: Potency [1] | outcome [2] | Potency [18] | Potency [3] | outcome [4] | Potency [5] | Potency [6] | outcome [7] | Potency [8] | outcome [9] | Potency [10] | outcome [11] | Potency [12] | Potency [14] | outcome [15] | Potency [16]

CCCCCCCC/C=C\CCCCCCCC(=O)OCCCC
inactive: cytotoxicity increase [1] -35.2% [at 15.8 µM] | cytotoxicity [2] -2.01% [at 15.8 µM] | cytotoxicity increase [18] -13.6% [at 15.8 µM] | cytotoxicity increase [3] -25.9% [at 15.8 µM] | activity change, negative = cytotoxic [4] 1.32% [at 15.8 µM] | activity change [7] -29.4% [at 15.8 µM] | activity change, negative = cytotoxicity [8] -22.5% [at 15.8 µM] | cytotoxicity increase [9] -0.525% [at 15.8 µM] | activity change, negative = cytotoxicity [10] -3.36% [at 19 µM] | activity change, negative = inhibition [12] -2.58% [at 19 µM] | activity change, negative = inhibition [14] 2.78% [at 19 µM] | activity change, negative = cytotoxicity [15] -0.686% [at 19 µM] | viability change, negative = cytotoxic [16] -5.96% [at 19 µM] | viability change, negative = cytotoxic [17] 1.8% [at 19 µM]

O=C(O)c1cc(Br)c(O)c(Br)c1
inactive: Potency [1] | outcome [2] | Potency [18] | Potency [3] | outcome [4] | Potency [5] | Potency [6] | outcome [7] | Potency [8] | outcome [9] | Potency [10] | outcome [11] | Potency [19] | Potency [14] | outcome [15] | Potency [16] | Potency [17]

BrCCCCCBr
inactive: Potency [1] | outcome [2] | Potency [18] | Potency [3] | outcome [4] | Potency [5] | Potency [6] | outcome [7] | Potency [8] | outcome [9] | Potency [10] | outcome [11] | Potency [12] | Potency [14] | outcome [15] | Potency [16] | Potency [17]

Reference: PubChem BioAssay (Tox21)
